Experimental data from PubChem BioAssay (NCI).
Compounds without any hit were thinned out: in the full panel of roughly 83,000, 20% have a hit.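 Compound tested at a single concentration for 48 hours in 96-well plates; a percent growth value below 10 was scored as active.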 Active and inactive are the calls of the source.

system: HL-60(TB) leukemia; assay: NCI-60 one-dose screen, 48 h (100 = growth as untreated, 0 = no growth, -100 = all killed); details: 10 µM unless noted

SMILES | growth
COc1ccc(-c2c3c(nn2-c2ccc(N)cc2)CCc2cnoc2-3)cc1OC | 93.1% (inactive)
Cc1nc(Nc2ccc(NC(=S)Nc3ccccc3)cc2)nc2nc(SCc3ccccc3)[nH]c(=O)c12 | 76% (inactive)
CC(C)(C)OC(=O)N1C/C(=C\c2ccoc2)C(=O)/C(=C/c2ccoc2)C1 | 87.6% (inactive)
COc1ccc(CCN2C(=O)CCSC2=S)cc1 | 72.3% (inactive)
O=C(N/N=C/c1ccc(Oc2ccccc2)cc1)c1cnn2c1NC(c1ccccc1)C2 (stereo unspecified) | 78.6% (inactive)
COc1ccc(OC)c(-c2cc(-c3ccc(Cl)cc3)c3c(N)c(C(=O)c4ccc(Cl)cc4)sc3n2)c1 | 110% (inactive)
Oc1cc(/C=C/c2nc(N3CCOCC3)c3cc(Cl)c(Cl)cc3n2)cc(O)c1O | 99.4% (inactive)
O=C(Cn1cc(CN2CCN(c3ccnc4cc(Cl)ccc34)CC2)nn1)Nc1cccc([N+](=O)[O-])c1 | 102% (inactive)
CCOC(=O)c1cc2oc(/C=C/c3cc(=O)c4cc(Cl)ccc4o3)cc2[nH]1 | 93% (inactive)
CCOC(=O)NNc1[nH]c(-c2ccc(OC)cc2)cc1C#N | -42.4% (active)
COc1cccc(-c2nn(-c3ccccc3)cc2-c2ccnc(-c3cccnc3)c2)c1 | 56.8% (inactive)
Cc1nc(-c2cn3c(n2)-c2ccc(-c4cnn(C(C)(C)C(N)=O)c4)cc2OCC3)n(C(C)C)n1 | 35.7% (inactive)
COc1cc(/C=C/C(=O)/C=C/c2cc(OC)c3c(c2)OCO3)cc2c1OCO2 | 68.6% (inactive)
CCOC(=O)C1=C(c2ccccc2)N=C2N(c3ccccc3)N=C(C(C)=O)N2C1c1ccc(Br)cc1 (stereo unspecified) | 96.2% (inactive)
CN(C)C(=S)SCN1C(=O)c2ccc([N+](=O)[O-])cc2S1(=O)=O | 75.3% (inactive)
CCOC(=O)c1cc(C(=O)c2cc(OC)cc(OC)c2)n2ncccc12 | -21.7% (active)
COc1cc(-c2cc(-c3ccc(Nc4ccnc5cc(Cl)ccc45)cc3)nc(N3CCOCC3)n2)cc(OC)c1OC | 68.2% (inactive)
Nc1[nH]n2cc(-c3ccc(F)cc3)nc2c1N=Nc1ccc(S(N)(=O)=O)cc1 | 94.7% (inactive)
CCCCC#Cc1c(/C=C(\CCCC)SCC)n(C)c(=O)[nH]c1=O | 92.8% (inactive)
O=C(CCCCCCN1CC(=O)N2[C@@H](c3ccc(Cl)cc3)c3[nH]c4ccccc4c3C[C@H]2C1=O)NO | 46.8% (inactive)
CC1=CC(=O)C(C(C)C)=CC1=Nc1cc(Br)c(O)c(Br)c1 | -9.85% (active)
COC(=O)c1oc2c(C(C)=O)c(OCCN3CCCCC3)ccc2c1C | 110% (inactive)
CCOC(=O)C(CCCCC(NC(C)=O)(C(=O)OCC)C(=O)OCC)(NC(C)=O)C(=O)OCC | 104% (inactive)
CC(C)C1CCC(C)C(C2(C#N)C(N)=NC(N)=C2C#N)C1=O (stereo unspecified) | 96.7% (inactive)
Nc1c(C(=O)Nc2c(Cl)cccc2Cl)sc2nc3c(cc12)C(=O)CCC3 | 11.5% (inactive)
CC(=O)/C(Br)=C/c1ccc(Br)o1 | -18.8% (active)
